# Measured values reported in PubChem BioAssay (NCATS).
# Results filed as inconclusive are left out. Values without a mark were called inactive. Calls of active or inactive are those of the source. Calls come from the whole dose curve; as a rule, active = well fitted cell-killing curve with a large enough effect; inconclusive = small, poorly fitted or top-dose-only effect; inactive = no such curve, though single readings can be large or run the other way.
# Assay: qHTS of pediatric cancer cell lines to identify multiple opportunities for drug repurposing: Primary screen for Rh30 cells (AID 1347107); note: nearly all actives have a fitted effect of over 75% in size
# Conditions: Rh30 rhabdomyosarcoma viability, CellTiter-Glo luminescence, 48 h; series mostly up to 46 µM; activity change, negative = cytotoxic: at the top concentration
# Excerpt: Drug repurposing or repositioning has been offered as a strategy for drug development in oncology programs. This approach has special potential for childhood cancers and other rare or orphan diseases, where the expected return on new drug development has been a disincentive to pharmaceuticals.
# In this project we exploit the poly-pharmacology of drugs to discover new indications via phenotypic screening of a panel of 19 well-characterized cell lines derived from solid tumors seen in children and adolescents. The goal is to identify approved drugs with previously unrecognized anticancer properties that has the potential to reveal new mechanisms and biological processes involved in carcinogenesis or drug resistance. We employed a titration-based paradigm (quantitative high-throughput screening or qHTS), where all compounds were tested at multiple concentrations for their effect on cell viability. Concentration-response curves (CRCs) were derived directly from the primary screen, and both potency and efficacy values were used to identify compounds with robust bioactivity profiles. We screened the NIH Chemical Genomics Center (NCGC) Pharmaceutical Collection (NPC) and Mechanism Interrogation Plate (MIPE) small molecule collections of approved and investigational compounds against these cell lines; and measured metabolically active cells after 48 hours of compound treatment as a proxy for cell viability.
# Assay Submitter: Nathalia J. Martinez, National Center for Advancing Translational Sciences, National Institutes of Health, Rockville, MD, USA; email: natalia.martinez@nih.gov
# [1] Shen, M et al. Quantitative high-throughput phenotypic screening of pediatric cancer cell lines identifies multiple opportunities for drug repurposing. Oncotarget 2017 Dec 19;9(4):4758-4772. PMID 29435139.
# The cells were obtained from University of North Carolina (UNC), Pediatric Preclinical Testing Program (PPT), and Coriell Institute (CI).
# qHTS cell viability assay:
# Cells were assayed in growth media at a density of 500-1,000 cells/well. Five microliters of cells were dispensed into 1,536-well, white, solid-bottom, TC-treated plates (Greiner Bio One) using a multidrop dispenser and incubated at 37 degrees C, 5% CO2, under a humidified atmosphere for 5 hours. Twenty-three nanoliters of compounds and controls (neutral control DMSO or positive control bortezomib at final concentration of 2.3 µM) were subsequently transferred by Kalypsys pintool. For primary screens, the MIPE collection was tested at 11-point dilutions (final concentrations range from 0.78 nM to 46 µM) and the NPC collection at 8-point dilutions (final concentrations range from 0.59 nM to 46 µM). Compounds tested in follow-up screens were assayed at 11-point dilutions. Cells were incubated for 48 hours, followed by addition of 3 µL of CellTiter-Glo (Promega). After a 15 min incubation at room temperature, samples were analyzed for luminescence intensity using a ViewLux High-throughput CCD imager equipped with clear filters.
# % is set by controls: 0 for no effect and ±100 for the full control effect; potency is the fitted concentration of half-maximal effect.
Compound,"activity change, negative = cytotoxic",Potency
C[N+]1(C)CCC(=C(c2ccccc2)c2ccccc2)CC1,-1.53%,–
Oc1ccccc1C=NCc1ccccc1,26.5%,–
CCC(CC)(CC(=O)Nc1cccc(/C=C/c2nc(C3CCC3)cs2)c1)C(=O)O,10.6%,–
Cc1c(-c2ccccc2)oc2c(C(=O)OCCN3CCCCC3)cccc2c1=O,12.7%,–
Cc1ccc(O)c([C@H](CCN(C(C)C)C(C)C)c2ccccc2)c1,10.7%,–
COc1ccc(S(=O)(=O)N2c3ccc(Cl)cc3[C@@](O)(c3ccccc3Cl)[C@H]2C(=O)N2CCC[C@@H]2C(N)=O)cc1OC,7.37%,–
O=C(O)CCNC(=O)c1ccccc1,22.4%,–
CC(C)[C@@H]1CC[C@@H](C)CC1=O,-3.39%,–
CCCCC(CC)COC(=O)/C=C/c1ccc(OC)cc1 (stereo not given),24.3%,–
CCN1/C(=C/C=C/c2sc3ccccc3[n+]2CC)Sc2ccccc21,–,3.26 µM (active)
CCCCNc1ccc(C(=O)OCCOCCOCCOCCOCCOCCOCCOCCOCCOC)cc1,-14%,–
CC(C)Cc1ccc(CC(=O)O)cc1,28.9%,–
CN1CCN(c2c(F)cc3c(=O)c(C(=O)O)cn4c3c2SCC4)CC1,14.1%,–
N=C(N)N1CCc2ccccc2C1,7.74% [at 4.84 µM],–
COc1ccc(CN(CCN(C)C)c2ncccn2)cc1,6.05%,–
CC1(COc2ccc(CC3SC(=O)NC3=O)cc2)CCCCC1 (stereo not given),18.7%,–
O=C(O)CCc1nc2ccccc2[nH]1,10%,–
CC(C)(C)CC(C)(C)c1ccc(O)c(-n2nc3ccccc3n2)c1,14.2%,–
COc1ccc2c(c1)c1c3n2CCN(C)C3=NCC1,26.8%,–
O=C(O)C(Cc1cc(I)c(O)c(I)c1)c1ccccc1 (stereo not given),-2.34%,–

Compound,"activity change, negative = cytotoxic",Potency
COc1cc(C(=S)N2CCOCC2)ccc1O,0.146%,–
CC1CCc2c(N3CCC(O)CC3)c(F)cc3c(=O)c(C(=O)O)cn1c23 (stereo not given),11.5%,–
Cc1cc(C)cc(OCC2CNC(=O)O2)c1 (stereo not given),3.95%,–
CCOc1ccc(NC(C)=O)cc1,-0.764%,–
CCN(CC)CCOC(=O)C(Cc1cccc2ccccc12)CC1CCCO1 (stereo not given),9.86%,–
O=C1OC2(c3ccccc31)c1cc(Br)c(O)c(Br)c1Oc1c2cc(Br)c(O)c1Br,5.57%,–
CNCCCCOc1ccccc1Cc1ccccc1,5.38%,–
CCCCc1cc2ccccc2c(OCCN(C)C)n1,0.338%,–
Cc1cc(CC(=O)O)c(C)n1-c1ccc(Cl)cc1,32.9%,–
O=C1C(CCS(=O)c2ccccc2)C(=O)N(c2ccccc2)N1c1ccccc1 (stereo not given),16.9%,–
CC1=C(C(=O)O)N2C(=O)[C@@H](NC(=O)[C@H](N)c3ccccc3)[C@H]2SC1,18.2%,–
O=C(CCN1CCN2CCCC2C1)N1c2ccccc2Sc2ccc(Cl)cc21 (stereo not given),5.26% [at 16.1 µM],–
C[N+]12CCC(CC1)C(OC(=O)C(O)(c1ccccc1)c1ccccc1)C2 (stereo not given),5.63%,–
O=C(O)C1(C(=O)O)CCC1.[NH2-].[NH2-].[Pt+2],18.2%,–
CCCCCCCCCCC[C@@H](C[C@@H]1OC(=O)[C@H]1CCCCCC)OC(=O)[C@H](CC(C)C)NC=O,18%,–
O=C(Nc1ccccc1)OCC(CN1CCCCC1)OC(=O)Nc1ccccc1 (stereo not given),-9.51%,–
CCCCCCCCCCCCCCCC(=O)O,24.4%,–
CCOc1ccccc1C(N)=O,9.92%,–
N#C/C(=C1\SCC(c2ccccc2Cl)S1)n1ccnc1 (stereo not given),7.89%,–
CCCCOC(=O)CC(CC(=O)OCCCC)(OC(C)=O)C(=O)OCCCC,19.2%,–
